# From publication PMC7862700, “An all-to-all approach to the identification of sequence-specific readers for epigenetic DNA modifications on cytosine”
# Legend:
# Test in all cases: DAPPL (digital affinity profiling via proximity ligation, sequencing); 10 mM Tris-HCl pH 7.5, 50 mM NaCl, 1 mM DTT, 4% glycerol, room temperature, 30 min; GST-TFs on glutathione beads, 16-mer random dsDNA library, 0.1% formaldehyde crosslink after washing; high values mean tight binding
# FEV = target: T1, FEV (Homo sapiens, UniProt Q99581 1-238); conditions: protein: recombinant; tags: N-terminal GST; dsDNA, one strand shown
# T1 sequence: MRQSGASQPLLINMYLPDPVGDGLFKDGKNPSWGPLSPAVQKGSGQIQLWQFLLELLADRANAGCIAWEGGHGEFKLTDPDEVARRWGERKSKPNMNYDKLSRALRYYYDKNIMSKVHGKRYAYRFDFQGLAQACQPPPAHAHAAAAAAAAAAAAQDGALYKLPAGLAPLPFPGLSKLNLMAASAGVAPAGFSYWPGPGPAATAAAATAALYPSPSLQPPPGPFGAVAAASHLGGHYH
# Procedure, shortened: (§1)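 Binding signal is each hexamer's read frequency for a factor divided by its frequency in the tag-only sample. The factors were GST-fused human transcription factors from yeast, captured on glutathione beads, DNA-barcoded and pooled with that sample. Pools were incubated with 200 nmole of a random double-stranded 16-mer DNA library in Tris/NaCl/DTT/glycerol buffer at room temperature for 30 min, then washed, crosslinked with 0.1% formaldehyde, proximity-ligated with BsaI/T4 ligase (1 h, 37 °C), PCR-amplified and sequenced on an Illumina NextSeq500.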
# ETV5 = ETV5 (Homo sapiens, UniProt P41161 1-510); conditions: protein: recombinant; tags: N-terminal GST; dsDNA, one strand shown
# Chain of ETV5 (P41161 whole entry): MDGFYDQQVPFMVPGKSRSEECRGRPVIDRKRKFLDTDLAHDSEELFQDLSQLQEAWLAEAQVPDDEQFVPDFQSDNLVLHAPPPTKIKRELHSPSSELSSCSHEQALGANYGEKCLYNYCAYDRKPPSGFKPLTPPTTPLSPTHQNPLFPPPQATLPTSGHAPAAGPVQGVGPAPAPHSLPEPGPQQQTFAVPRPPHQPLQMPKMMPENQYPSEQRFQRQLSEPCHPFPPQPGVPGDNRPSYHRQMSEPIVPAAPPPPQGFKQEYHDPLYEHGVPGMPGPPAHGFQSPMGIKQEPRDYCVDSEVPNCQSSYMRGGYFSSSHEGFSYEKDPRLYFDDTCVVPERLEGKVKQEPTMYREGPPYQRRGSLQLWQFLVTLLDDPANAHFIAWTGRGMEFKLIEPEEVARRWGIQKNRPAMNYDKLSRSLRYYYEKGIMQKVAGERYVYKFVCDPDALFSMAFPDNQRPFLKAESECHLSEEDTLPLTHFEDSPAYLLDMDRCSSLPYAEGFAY
# Procedure, shortened: as §1
# HSF1 = HSF1 (Homo sapiens, UniProt Q00613 1-529); conditions: protein: recombinant; tags: N-terminal GST; chain copies: 3; dsDNA, one strand shown
# Chain of HSF1 (Q00613 whole entry): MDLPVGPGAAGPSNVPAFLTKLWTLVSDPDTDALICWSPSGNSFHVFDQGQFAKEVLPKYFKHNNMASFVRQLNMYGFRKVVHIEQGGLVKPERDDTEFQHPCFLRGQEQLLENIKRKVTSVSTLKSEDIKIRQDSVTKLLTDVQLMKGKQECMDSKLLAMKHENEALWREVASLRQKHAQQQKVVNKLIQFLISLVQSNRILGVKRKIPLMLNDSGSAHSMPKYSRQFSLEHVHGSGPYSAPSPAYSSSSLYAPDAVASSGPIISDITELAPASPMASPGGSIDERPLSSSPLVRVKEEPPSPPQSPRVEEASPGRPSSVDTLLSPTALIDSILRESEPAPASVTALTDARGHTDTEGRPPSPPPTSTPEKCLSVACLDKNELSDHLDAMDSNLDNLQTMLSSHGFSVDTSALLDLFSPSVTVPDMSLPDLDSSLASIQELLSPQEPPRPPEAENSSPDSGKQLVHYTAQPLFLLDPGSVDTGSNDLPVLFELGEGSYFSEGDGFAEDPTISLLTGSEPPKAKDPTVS
# Procedure, shortened: as §1
# SPIC = target: T2, SPIC (Homo sapiens, UniProt Q8N5J4 1-248); conditions: protein: recombinant; tags: N-terminal GST; dsDNA, one strand shown
# T2 sequence: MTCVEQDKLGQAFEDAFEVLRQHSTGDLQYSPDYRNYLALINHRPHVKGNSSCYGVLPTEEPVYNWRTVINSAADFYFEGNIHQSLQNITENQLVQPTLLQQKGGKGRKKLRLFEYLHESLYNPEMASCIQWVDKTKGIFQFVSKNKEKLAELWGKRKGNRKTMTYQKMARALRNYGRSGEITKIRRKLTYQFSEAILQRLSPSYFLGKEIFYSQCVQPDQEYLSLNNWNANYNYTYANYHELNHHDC
# Procedure, shortened: as §1
# ELF4 = ELF4 (Homo sapiens, UniProt Q99607 1-663); conditions: protein: recombinant; tags: N-terminal GST; dsDNA, one strand shown
# Chain of ELF4 (Q99607 whole entry): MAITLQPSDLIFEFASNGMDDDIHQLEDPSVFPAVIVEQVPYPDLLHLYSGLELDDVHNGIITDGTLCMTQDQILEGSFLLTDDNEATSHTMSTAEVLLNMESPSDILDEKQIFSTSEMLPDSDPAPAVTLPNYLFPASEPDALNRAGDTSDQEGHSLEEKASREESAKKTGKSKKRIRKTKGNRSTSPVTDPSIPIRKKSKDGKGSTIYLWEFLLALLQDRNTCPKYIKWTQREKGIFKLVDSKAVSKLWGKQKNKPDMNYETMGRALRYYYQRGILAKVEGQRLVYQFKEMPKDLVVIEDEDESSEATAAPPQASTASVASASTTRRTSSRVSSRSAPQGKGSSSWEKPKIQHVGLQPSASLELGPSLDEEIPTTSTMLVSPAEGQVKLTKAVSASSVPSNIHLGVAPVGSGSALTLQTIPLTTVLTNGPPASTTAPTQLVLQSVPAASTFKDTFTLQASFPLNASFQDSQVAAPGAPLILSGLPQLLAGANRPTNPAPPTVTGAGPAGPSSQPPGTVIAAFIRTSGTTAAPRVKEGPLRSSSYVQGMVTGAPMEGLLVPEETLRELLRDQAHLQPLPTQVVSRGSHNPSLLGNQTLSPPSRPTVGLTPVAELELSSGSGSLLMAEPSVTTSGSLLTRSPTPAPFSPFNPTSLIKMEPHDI
# Procedure, shortened: as §1
# ELK4 = target: T3, ELK4 (Homo sapiens, UniProt P28324-2 1-405); conditions: protein: recombinant; tags: N-terminal GST; dsDNA, one strand shown
# T3 sequence: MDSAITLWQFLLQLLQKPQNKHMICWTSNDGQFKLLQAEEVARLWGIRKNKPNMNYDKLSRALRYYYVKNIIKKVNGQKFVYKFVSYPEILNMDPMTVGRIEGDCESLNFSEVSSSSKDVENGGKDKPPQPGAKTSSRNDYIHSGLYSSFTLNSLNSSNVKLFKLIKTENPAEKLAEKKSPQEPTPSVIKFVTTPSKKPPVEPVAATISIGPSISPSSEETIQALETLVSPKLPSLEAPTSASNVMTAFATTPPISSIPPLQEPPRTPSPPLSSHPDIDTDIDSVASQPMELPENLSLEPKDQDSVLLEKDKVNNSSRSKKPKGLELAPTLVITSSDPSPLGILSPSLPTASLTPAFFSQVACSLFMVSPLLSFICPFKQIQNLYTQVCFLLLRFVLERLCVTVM
# Procedure, shortened: as §1
# ETV2 = target: T4, ETV2 (Homo sapiens, UniProt O00321 1-342); conditions: protein: recombinant; tags: N-terminal GST; dsDNA, one strand shown
# T4 sequence: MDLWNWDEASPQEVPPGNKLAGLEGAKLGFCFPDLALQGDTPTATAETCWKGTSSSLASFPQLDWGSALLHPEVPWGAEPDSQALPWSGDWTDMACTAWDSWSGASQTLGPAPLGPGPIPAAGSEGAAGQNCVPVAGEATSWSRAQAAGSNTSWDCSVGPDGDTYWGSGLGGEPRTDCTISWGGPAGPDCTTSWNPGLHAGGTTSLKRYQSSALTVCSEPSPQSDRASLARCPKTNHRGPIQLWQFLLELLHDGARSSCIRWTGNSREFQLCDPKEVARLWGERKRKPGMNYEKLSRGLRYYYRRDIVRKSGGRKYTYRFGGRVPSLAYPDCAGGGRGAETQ
# Procedure, shortened: as §1
# ELF3 = target: T5, ELF3 (Homo sapiens, UniProt P78545 1-371); conditions: protein: recombinant; tags: N-terminal GST; dsDNA, one strand shown
# T5 sequence: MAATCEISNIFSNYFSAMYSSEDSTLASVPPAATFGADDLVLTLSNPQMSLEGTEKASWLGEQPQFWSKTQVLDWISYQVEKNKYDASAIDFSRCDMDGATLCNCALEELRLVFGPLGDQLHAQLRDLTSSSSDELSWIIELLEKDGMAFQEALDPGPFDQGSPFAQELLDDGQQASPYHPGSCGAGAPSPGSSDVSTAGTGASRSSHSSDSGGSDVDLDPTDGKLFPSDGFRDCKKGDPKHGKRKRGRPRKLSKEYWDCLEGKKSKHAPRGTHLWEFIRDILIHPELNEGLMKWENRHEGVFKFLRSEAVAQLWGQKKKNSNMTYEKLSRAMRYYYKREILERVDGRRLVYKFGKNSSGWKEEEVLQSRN
# Procedure, shortened: as §1
# CRX = CRX (Homo sapiens, UniProt O43186 1-299); conditions: protein: recombinant; tags: N-terminal GST; dsDNA, one strand shown
# Chain of CRX (O43186 whole entry): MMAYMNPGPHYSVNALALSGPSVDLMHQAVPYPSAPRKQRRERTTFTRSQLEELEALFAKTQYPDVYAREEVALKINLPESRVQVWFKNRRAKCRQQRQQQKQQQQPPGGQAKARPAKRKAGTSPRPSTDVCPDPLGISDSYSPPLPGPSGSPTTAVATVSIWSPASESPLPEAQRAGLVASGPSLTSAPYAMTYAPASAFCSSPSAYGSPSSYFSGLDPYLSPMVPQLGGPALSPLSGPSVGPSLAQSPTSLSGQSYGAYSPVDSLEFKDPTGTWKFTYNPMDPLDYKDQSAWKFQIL
# Procedure, shortened: as §1
# ETV1 = ETV1 (Homo sapiens, UniProt P50549 1-477); conditions: protein: recombinant; tags: N-terminal GST; dsDNA, one strand shown
# Chain of ETV1 (P50549 whole entry): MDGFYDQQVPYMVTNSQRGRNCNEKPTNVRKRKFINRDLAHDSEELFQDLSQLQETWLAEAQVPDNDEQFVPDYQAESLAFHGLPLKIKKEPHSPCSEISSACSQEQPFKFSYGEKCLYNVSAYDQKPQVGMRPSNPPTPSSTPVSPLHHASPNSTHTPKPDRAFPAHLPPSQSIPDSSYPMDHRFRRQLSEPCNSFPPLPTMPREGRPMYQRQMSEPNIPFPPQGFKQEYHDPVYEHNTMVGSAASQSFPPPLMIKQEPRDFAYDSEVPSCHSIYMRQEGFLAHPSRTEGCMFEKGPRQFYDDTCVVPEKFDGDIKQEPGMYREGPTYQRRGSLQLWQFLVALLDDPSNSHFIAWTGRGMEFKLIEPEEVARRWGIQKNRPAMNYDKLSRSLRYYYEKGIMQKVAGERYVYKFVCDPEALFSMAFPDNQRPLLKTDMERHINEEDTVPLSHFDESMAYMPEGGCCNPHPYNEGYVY
# Procedure, shortened: as §1
# ERF = target: T6, ERF (Homo sapiens, UniProt P50548 1-548); conditions: protein: recombinant; tags: N-terminal GST; dsDNA, one strand shown
# T6 sequence: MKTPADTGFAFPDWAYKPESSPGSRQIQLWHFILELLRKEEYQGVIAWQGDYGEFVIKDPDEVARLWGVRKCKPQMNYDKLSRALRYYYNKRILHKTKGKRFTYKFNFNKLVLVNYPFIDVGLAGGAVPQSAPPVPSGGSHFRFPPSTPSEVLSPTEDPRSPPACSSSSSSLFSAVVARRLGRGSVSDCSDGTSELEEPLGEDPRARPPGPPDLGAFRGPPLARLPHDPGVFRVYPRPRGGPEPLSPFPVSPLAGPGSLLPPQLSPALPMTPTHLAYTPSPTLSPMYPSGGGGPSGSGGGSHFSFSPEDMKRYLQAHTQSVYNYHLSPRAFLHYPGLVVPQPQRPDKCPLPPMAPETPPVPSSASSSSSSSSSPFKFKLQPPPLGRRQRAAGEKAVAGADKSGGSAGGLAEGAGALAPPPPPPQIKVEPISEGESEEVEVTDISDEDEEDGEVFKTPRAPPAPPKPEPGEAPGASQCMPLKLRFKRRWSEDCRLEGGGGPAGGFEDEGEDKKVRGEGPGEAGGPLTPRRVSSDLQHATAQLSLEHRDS
# Procedure, shortened: as §1
# ETV3L = target: T7, ETV3L (Homo sapiens, UniProt Q6ZN32 1-361); conditions: protein: recombinant; tags: N-terminal GST; dsDNA, one strand shown
# T7 sequence: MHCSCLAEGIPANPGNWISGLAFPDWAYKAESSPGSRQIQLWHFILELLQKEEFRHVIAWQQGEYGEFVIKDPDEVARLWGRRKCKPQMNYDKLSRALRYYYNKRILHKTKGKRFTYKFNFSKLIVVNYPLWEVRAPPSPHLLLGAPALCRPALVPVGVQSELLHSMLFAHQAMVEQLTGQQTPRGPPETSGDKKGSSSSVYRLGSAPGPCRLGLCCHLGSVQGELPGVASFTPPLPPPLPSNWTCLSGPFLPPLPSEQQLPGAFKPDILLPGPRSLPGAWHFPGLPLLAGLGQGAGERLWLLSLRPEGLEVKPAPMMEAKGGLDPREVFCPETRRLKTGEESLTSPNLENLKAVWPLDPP
# Procedure, shortened: as §1
# ETS2 = target: T8, ETS2 (Homo sapiens, UniProt P15036 1-469); conditions: protein: recombinant; tags: N-terminal GST; dsDNA, one strand shown
# T8 sequence: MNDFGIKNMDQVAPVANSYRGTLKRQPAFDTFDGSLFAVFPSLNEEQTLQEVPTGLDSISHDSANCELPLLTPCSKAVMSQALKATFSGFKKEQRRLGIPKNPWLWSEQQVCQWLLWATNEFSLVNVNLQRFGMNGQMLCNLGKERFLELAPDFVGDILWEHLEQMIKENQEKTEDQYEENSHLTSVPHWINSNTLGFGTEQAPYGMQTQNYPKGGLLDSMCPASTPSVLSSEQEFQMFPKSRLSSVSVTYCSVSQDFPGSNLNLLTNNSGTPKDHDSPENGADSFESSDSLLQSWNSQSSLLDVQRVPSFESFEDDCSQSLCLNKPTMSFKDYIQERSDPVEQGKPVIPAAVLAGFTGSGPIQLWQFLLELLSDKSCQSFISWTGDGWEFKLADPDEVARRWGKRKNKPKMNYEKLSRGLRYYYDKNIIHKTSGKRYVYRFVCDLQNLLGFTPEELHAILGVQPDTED
# Procedure, shortened: as §1
# SPDEF = target: T9, SPDEF (Homo sapiens, UniProt O95238 1-335); conditions: protein: recombinant; tags: N-terminal GST; dsDNA, one strand shown
# T9 sequence: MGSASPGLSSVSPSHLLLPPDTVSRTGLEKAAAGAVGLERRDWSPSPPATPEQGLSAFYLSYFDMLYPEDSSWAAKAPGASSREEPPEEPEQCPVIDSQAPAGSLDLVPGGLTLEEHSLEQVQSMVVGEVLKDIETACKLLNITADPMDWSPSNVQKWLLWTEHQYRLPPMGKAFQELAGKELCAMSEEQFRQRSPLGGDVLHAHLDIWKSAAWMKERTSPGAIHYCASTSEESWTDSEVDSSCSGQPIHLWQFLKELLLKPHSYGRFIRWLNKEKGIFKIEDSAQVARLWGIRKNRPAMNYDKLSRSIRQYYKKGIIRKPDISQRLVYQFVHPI
# Procedure, shortened: as §1
# ETV7 = target: T10, ETV7 (Homo sapiens, UniProt Q9Y603 1-341); conditions: protein: recombinant; tags: N-terminal GST; dsDNA, one strand shown
# T10 sequence: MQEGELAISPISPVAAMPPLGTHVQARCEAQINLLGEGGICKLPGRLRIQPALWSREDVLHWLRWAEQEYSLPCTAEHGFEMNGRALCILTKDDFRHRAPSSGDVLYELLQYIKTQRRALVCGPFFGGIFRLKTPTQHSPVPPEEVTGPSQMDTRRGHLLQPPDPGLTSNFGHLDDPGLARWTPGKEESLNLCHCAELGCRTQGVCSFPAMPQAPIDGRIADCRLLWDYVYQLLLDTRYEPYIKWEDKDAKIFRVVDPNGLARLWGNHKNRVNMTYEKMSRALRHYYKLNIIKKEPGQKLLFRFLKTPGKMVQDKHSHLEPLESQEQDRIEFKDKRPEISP
# Procedure, shortened: as §1
# ELF5 = target: T11, ELF5 (Homo sapiens, UniProt Q9UKW6-2 1-255); conditions: protein: recombinant; tags: N-terminal GST; dsDNA, one strand shown
# T11 sequence: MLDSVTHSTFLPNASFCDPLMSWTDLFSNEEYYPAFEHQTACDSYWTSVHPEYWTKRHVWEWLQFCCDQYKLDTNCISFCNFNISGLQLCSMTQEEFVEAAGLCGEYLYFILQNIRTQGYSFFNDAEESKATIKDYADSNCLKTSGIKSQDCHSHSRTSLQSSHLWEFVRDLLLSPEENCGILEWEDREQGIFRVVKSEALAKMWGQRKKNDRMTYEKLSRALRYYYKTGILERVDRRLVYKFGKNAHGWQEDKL
# Procedure, shortened: as §1
# ETV3 = target: T12, ETV3 (Homo sapiens, UniProt P41162-2 1-143); conditions: protein: recombinant; tags: N-terminal GST; dsDNA, one strand shown
# T12 sequence: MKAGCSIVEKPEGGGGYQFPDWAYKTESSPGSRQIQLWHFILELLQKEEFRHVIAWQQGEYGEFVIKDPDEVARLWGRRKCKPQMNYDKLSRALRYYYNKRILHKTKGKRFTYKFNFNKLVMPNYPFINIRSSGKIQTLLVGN
# Procedure, shortened: as §1
# ETV6 = ETV6 (Homo sapiens, UniProt P41212 1-452); conditions: protein: recombinant; tags: N-terminal GST; dsDNA, one strand shown
# Chain of ETV6 (P41212 whole entry): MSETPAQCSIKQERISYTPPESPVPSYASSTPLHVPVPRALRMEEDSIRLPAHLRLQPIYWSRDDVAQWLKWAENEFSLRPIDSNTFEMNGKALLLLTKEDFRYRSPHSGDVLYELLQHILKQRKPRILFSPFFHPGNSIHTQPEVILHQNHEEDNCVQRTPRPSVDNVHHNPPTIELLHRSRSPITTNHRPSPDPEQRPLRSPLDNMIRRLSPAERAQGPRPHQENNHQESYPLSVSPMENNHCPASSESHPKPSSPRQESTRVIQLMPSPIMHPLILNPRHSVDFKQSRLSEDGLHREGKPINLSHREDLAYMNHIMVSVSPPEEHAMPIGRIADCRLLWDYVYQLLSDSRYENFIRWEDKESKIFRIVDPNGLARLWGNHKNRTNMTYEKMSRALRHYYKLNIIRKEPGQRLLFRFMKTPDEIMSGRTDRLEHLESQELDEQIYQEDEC
# Procedure, shortened: as §1
sequence,measurement,setting,value
AATCTA,binding signal,FEV,"1.15 fold enrichment (6-mer frequency, TF over GST control)"
same,binding signal,ETV5,"1.12 fold enrichment (6-mer frequency, TF over GST control)"
same,binding signal,HSF1,"1.87 fold enrichment (6-mer frequency, TF over GST control)"
same,binding signal,SPIC,"1.1 fold enrichment (6-mer frequency, TF over GST control)"
same,binding signal,ELF4,"1.14 fold enrichment (6-mer frequency, TF over GST control)"
same,binding signal,ELK4,"1.07 fold enrichment (6-mer frequency, TF over GST control)"
same,binding signal,ETV2,"1.09 fold enrichment (6-mer frequency, TF over GST control)"
same,binding signal,ELF3,"1.04 fold enrichment (6-mer frequency, TF over GST control)"
same,binding signal,CRX,"1.92 fold enrichment (6-mer frequency, TF over GST control)"
same,binding signal,ETV1,"1.21 fold enrichment (6-mer frequency, TF over GST control)"
same,binding signal,ERF,"1.25 fold enrichment (6-mer frequency, TF over GST control)"
same,binding signal,ETV3L,"1.08 fold enrichment (6-mer frequency, TF over GST control)"
same,binding signal,ETS2,"1.16 fold enrichment (6-mer frequency, TF over GST control)"
same,binding signal,SPDEF,"1.02 fold enrichment (6-mer frequency, TF over GST control)"
same,binding signal,ETV7,"1.13 fold enrichment (6-mer frequency, TF over GST control)"
same,binding signal,ELF5,"1.1 fold enrichment (6-mer frequency, TF over GST control)"
same,binding signal,ETV3,"1.05 fold enrichment (6-mer frequency, TF over GST control)"
same,binding signal,ETV6,"1.09 fold enrichment (6-mer frequency, TF over GST control)"
